DRD3 antagonist: blocks the human D3 dopamine receptor | max response, negative = inhibition, % | 360,000 tested, 2.5% active | D3R cells, DiscoveRx beta-arrestin luminescence, antagonist mode; hits give low values | P35462; in the data active means max response below about -50%; further: on the % scale 0 is the no-effect control and ±100 the full control effect
Target sequence (P35462 whole entry, looked up): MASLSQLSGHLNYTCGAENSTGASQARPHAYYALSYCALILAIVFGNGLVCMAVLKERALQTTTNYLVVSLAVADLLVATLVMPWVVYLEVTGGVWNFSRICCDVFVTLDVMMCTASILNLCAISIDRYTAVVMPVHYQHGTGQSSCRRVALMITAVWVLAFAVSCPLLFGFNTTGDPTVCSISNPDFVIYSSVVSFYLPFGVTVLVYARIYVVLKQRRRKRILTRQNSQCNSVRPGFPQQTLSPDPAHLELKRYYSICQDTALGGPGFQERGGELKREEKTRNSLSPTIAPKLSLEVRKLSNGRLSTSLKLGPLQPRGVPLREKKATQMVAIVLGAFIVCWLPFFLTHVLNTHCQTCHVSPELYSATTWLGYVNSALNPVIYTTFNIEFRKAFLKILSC
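Cells expressing the human receptor were seeded at 1500 cells/well, incubated overnight at 37 degrees C in 5% CO2, then exposed to library compounds with dopamine controls for 90 minutes at 37 degrees C before luminescent detection.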
DRD3 agonist: D3 dopamine receptor (human) agonism; D3R DiscoveRx beta-arrestin cells, luminescence, 90 min; max activation, %; 410,000 tested, 0.58% active; AID 652048; in the data active means max activation above about 30%; further: 0% is about no effect
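Agonist-mode cell screen: cells plated at 1500/well and incubated overnight at 37 °C, then exposed to library compounds for 90 min at 37 °C. Detection reagent was added for 30–60 min at room temperature, and luminescence was read.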
D1 PAM: enhances dopamine response at the human D1 receptor | HEK293 TREx D1 cells, calcium flux, dopamine EC20 potentiation | 360,000 tested, 0.036% active | potentiation, % at 10 µM | AID 504651 | P21728; in the data active means potentiation above about 30%; further: 0% is about no effect
D1 antagonist: human D1 dopamine receptor antagonism | HEK293 TREx D1 cells, calcium flux, dopamine EC80; hits give low values | P21728 | AID 504652 | activity change, negative = inhibition, % at 10 µM | 360,000 tested, 3.2% active; in the data active means activity change below about -30%; further: on the % scale 0 is the no-effect control and ±100 the full control effect
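Compound effects on dopamine-evoked calcium signalling were measured in tetracycline-induced HEK293 Trex D1 cells. Dopamine at EC80 followed a 180 s compound pre-read, and fluorescence was tracked kinetically for 180 s more.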
D1 ag: human D1 receptor agonism | HEK293 T-REx D1 cells, calcium flux, agonist mode | activation, % at 2 µM | 360,000 tested, 1% active | AID 504660; in the data active means activation above about 30%; further: 0% is about no effect
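Inducible HEK293 T-REx D1 cells, force-coupled to calcium signalling, were plated at 4000 cells/well with tetracycline and held overnight at 30 C. After no-wash calcium dye loading, compound-evoked calcium rise over 180 s flagged agonists.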
* marks the source's active call; other numbers are inactive results; u = inconclusive; x = not tested or not shown; ! = a repeat was not active. Hits are enriched below; roughly 6.1% of the tested compounds scored in any of these assays.

SMILES | DRD3 antagonist | DRD3 agonist | D1 PAM | D1 antagonist | D1 ag
CC(=O)Nc1ccc(Nc2nc(Cl)nc(Nc3ccc(NC(C)=O)cc3)n2)cc1 | -24 | -2 | 0 | -36* | 4
COc1ccc(C[C@H]2CN3C(=NC[C@H]3Cc3ccccc3)N2CCNC(=O)c2ccc(C)c(Br)c2)cc1 | -3 | -34 | 1 | 35 | 6
COc1ccc(CC2(CO)CCN(Cc3cnn(-c4ccc(F)cc4)c3)CC2)cc1 | -23 | -14 | -4 | -29 | 47*
O=C(CSc1nc2ccccc2n1Cc1c(F)cccc1Cl)N1CCN(c2ccc(F)cc2)CC1 | x | -6 | -5 | -13 | 1
CCn1cc(C(=O)NCCCOC)c(=O)c2cc(S(=O)(=O)N3CCC(C)CC3)ccc21 | 3 | -4 | 2 | -5 | 0
COc1ccc(-c2nc(C)c(CCNC(=O)c3ccccc3Br)s2)cc1OC | x | 1 | -6 | -12 | 0
COc1ccc(C(NC(=O)CN2CCCCCC2)c2ccc(OC)cc2)cc1 | -53* | -28 | -8 | -1 | 7
O=C(Nc1ccc(F)c(Cl)c1)c1ccc2c(=O)n3c(nc2c1)CCCCC3 | 5 | 8 | -5 | -58* | 16
CCCCOc1ccc(S(=O)(=O)NC(=O)NCc2ccc(OCCC)cc2)cc1 | 7 | 5 | -15 | -38* | 1
Cc1ccccc1C(=O)NC1CC2CCCC(C1)N2CC(C)C (stereo unspecified) | -5 | -2 | x | x | x
O=[N+]([O-])c1cc(-c2ncccn2)c([N+](=O)[O-])s1 | -104* | -19 | -6 | -14 | 1
CCOC(=O)c1c(/N=C/c2cc(OC)cc([N+](=O)[O-])c2O)sc(C)c1C | -71* | -16 | -7 | -10 | 1
CCOc1cc(CNC(=O)CCCn2c(=O)c3cccn3c3cccnc32)cc(OCC)c1OCC | 10 | -1 | -5 | -33*! | 0
Cn1cnnc1SCC(=O)c1ccc(O)c(O)c1 | 35 | 39* | 5 | 8 | 2
COc1ccccc1NC(=O)C1=C(C)Nc2nc(-c3ccco3)nn2C1c1ccccc1F (stereo unspecified) | x | 3 | 0 | -12 | -3
CC(=O)N1CCCc2cc(S(=O)(=O)N3CCN(C4CCCCC4)CC3)ccc21 | -56* | -3 | -11 | 0 | 6
N#C/C(=C\c1ccc(Cl)c([N+](=O)[O-])c1)c1ccccn1 | -55* | -12 | -8 | x | -2
Cc1ccc(C2=Nc3ccccc3N(CC(=O)Nc3ccccc3F)C(=O)C2)cc1C | x | -9 | -1 | -8 | 7
Cc1ccc(C(=O)Nc2ccc3oc(-c4ccccc4C)nc3c2)cc1 | x | 1 | 0 | -18 | 1
CCc1ccc(Sc2cc(C(=O)NCCCN3CCCC(C)C3)c3ccccc3n2)cc1 (stereo unspecified) | x | -11 | 0 | -22 | 36*
CC(=O)C1=C(S(=O)(=O)c2ccc(C)cc2)CS(=O)(=O)C1 | -67* | -7 | -2 | -17 | 4
Cc1ccc(C)c(NC(=O)CSc2nnc(-c3ccncc3)o2)c1 | -12 | -2 | -4 | -6 | 1
OCCOCCNc1ncnc2c1cnn2-c1ccc(Cl)cc1 | 5 | 3 | 2 | 8 | 2
COc1ccccc1N1CCN(S(=O)(=O)c2c(C)sc3ncn(CC(=O)Nc4ccc(C(C)C)cc4)c(=O)c23)CC1 | x | -6 | 1 | -19 | 2
CC(C)CCNC(=O)C1CC(c2ccc(C(F)(F)F)cc2)=NO1 (stereo unspecified) | 0 | 6 | -4 | -42* | 32*
SMILES | DRD3 antagonist | DRD3 agonist | D1 PAM | D1 antagonist | D1 ag
O=C(CCSCc1ccccc1F)N1CCN(c2ccc(F)cc2)CC1 | x | 1 | 5 | 0 | 0
O=C(NCC1CCN(Cc2ccccc2F)CC1)Nc1ccc(F)c(Cl)c1 | x | -18 | -5 | -15 | 24
Oc1[nH]c2ccccc2c1N=Nc1ccccc1 | -1 | 5 | 5 | 58 | 11
Fc1ccc(F)c(Nc2c3c(nc4ccc(Cl)cc24)CCC3)c1 | x | -2 | -4 | -7 | 4
Cc1nc2n(c(=O)c1CCN1CCC(c3noc4cc(F)ccc34)CC1)CCC[C@H]2O | x | -30 | x | x | x
COc1ccc(NC(=O)c2cc(-c3ccc(F)cc3)no2)cc1OC | x | 7 | -2 | -5 | 8
Cn1c(=O)cc(SCC(=O)NCCCN2CCN(c3ccc(F)cc3)CC2)c2ccccc21 | -69* | -7 | -10 | -7 | -1
CCOc1ccccc1CC1C(=O)Nc2ccc(Br)cc21 (stereo unspecified) | x | -10 | -2 | -5 | 0
O=[N+]([O-])c1ccc(S(=O)(=O)NN=C2CCCCC2)cc1 | -52* | -13 | x | x | x
COc1ccccc1N1CCN(S(=O)(=O)c2ccc3c(c2)n(C)c(=O)n3C)CC1 | -11 | 2 | -4 | -47* | 2
CC1(C)CC(=O)C2=C(C1)NC(=O)CC2c1ccccc1F (stereo unspecified) | -20 | 1 | -6 | -31* | 1
CCc1ccccc1NC(=O)c1ccc2[nH]c(C)c(C)c2c1 | x | -8 | -6 | -21 | 4
O=C(NCCCN1CCN(c2ccccc2F)CC1)c1ccc2nc(Cc3ccccc3)oc2c1 | x | 1 | -4 | -49* | 26
Clc1cccc(N2CCN(Cc3nnc(-c4ccccc4)o3)CC2)c1 | u | 24 | -3 | -16 | 4
COc1ccccc1NC(=O)NCc1ccc2c(c1)OCO2 | x | x | -6 | 6 | 1
COc1cc(/C=C/c2ccc3cccc(O)c3n2)ccc1O | -52* | -12 | -9 | -13 | 2
CCCS(=O)(=O)N1CCN(Cc2ccccc2C(F)(F)F)CC1 | u | -5 | 4 | 7 | 1
CCN1/C(=C/c2ccc3ccccc3[n+]2CC)C=Cc2ccccc21 | -52* | -10 | -4 | -8 | 0
COc1ccc(OC)c2c1C(=O)C(Cl)=C(Cl)C2=O | -126* | -23 | -8 | -27 | 10
Cc1ccc(N=Cc2sc(O)c3ccccc23)cc1 | 2 | 2 | 16 | -39* | 302*
C=CCNC(=S)NNC(=O)c1cccn(Cc2cccc(Cl)c2)c1=O | 17 | -21 | -3 | -16 | 2
Cc1cccc(N(CC(=O)NCCSCc2cccc(Cl)c2)S(=O)(=O)c2ccccc2)c1C | x | 0 | -1 | -12 | 31*
COc1ccc2[nH]c(=O)c(CN(Cc3cccnc3)C(=O)Nc3ccccc3)cc2c1 | -5 | 2 | -4 | -37* | 0

Source: PubChem BioAssay
